Bioassay records deposited in PubChem BioAssay by National Center for Advancing Translational Sciences (NCATS).
Shown are actives, neighbours in structure and some others; about 10% of the full set was active somewhere.
HP1b chromo inh: HTS for Inhibitors of HP1-beta Chromodomain Interactions with Methylated Histone Tails; Chromobox protein homolog 1 (Homo sapiens), P83916; AID 540317, 2011; Potency, µM (doses to about 114 µM), for the others: at the highest dose activity change, negative = inhibition, most hits filed as inhibitors; AlphaScreen HP1-beta / biotin-H3K9me3 peptide binding; hit rate 0.56% among 390,000; also: potency is read from the fitted curve at half-maximal effect; nearly all actives have a fitted effect of over 70% in size
Target sequence (P83916 whole entry, looked up): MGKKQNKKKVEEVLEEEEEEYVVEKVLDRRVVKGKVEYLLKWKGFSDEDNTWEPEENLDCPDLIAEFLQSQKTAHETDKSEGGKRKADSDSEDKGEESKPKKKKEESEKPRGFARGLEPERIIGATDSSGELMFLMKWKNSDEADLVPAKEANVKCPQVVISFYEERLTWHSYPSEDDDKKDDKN
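AlphaScreen: HP1-beta (50 nM) preformed 30 min with biotin-H3(1-18)K9me3 peptide (50 nM) in PBS pH 7.4, 0.01% Tween-20. Compound added for 30 min at RT, then streptavidin donor/nickel chelate acceptor beads (10 ug/mL) for 30 min.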
Six1-Eya2 blk: qHTS Assay for Inhibitors of the Six1/Eya2 Interaction; Homeobox protein SIX1 (Homo sapiens) + Protein phosphatase EYA2 (Homo sapiens), …; AlphaScreen GST-Six1/His-Eya2 binding, biochemical; active compounds read low; activity change, % (concentration not given with the values); hit rate 0.56% among 360,000; AID 651725, 2012; in the data active = activity change below about -65%; inconclusive = mostly about -30% to -63%; also: % is scaled to controls: 0 for no effect and ±100 for the full control effect
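GST-Six1 + His-Eya2 (5X stock: 250/500 nM); Tris pH 8.0, 300 mM NaCl, 0.05% BSA, 0.02% Tween 20; GSH donor/Ni acceptor beads; 1 h 37 °C dark; AlphaScreen readout.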
G9a inh: qHTS Assay for Inhibitors of Histone Lysine Methyltransferase G9a; Potency, µM (highest dose often 102 µM), for the others: at the top dose activity, negative = inhibition, usual class: inhibitors; AID 504332, 2011; G9a H3K9 monomethylation, AlphaScreen, 2 h; hit rate 8.8% among 350,000; also: potency is read from the fitted curve at half-maximal effect; % is scaled to controls: 0 for no effect and ±100 for the full control effect; nearly all actives have a fitted effect of over 75% in size
Target sequence (Q96KQ7 913-1193 limits assumed): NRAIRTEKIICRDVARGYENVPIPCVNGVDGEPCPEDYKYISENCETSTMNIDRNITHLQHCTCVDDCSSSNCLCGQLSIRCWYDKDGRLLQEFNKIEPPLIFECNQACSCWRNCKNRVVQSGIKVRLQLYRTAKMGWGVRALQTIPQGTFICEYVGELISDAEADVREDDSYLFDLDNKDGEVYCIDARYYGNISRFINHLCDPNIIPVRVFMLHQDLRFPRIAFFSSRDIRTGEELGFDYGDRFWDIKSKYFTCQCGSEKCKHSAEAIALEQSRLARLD
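Step 1: enzyme (final 20 nM) with compound, 15 min RT. Step 2: substrate peptide 500 nM and SAM 20 uM, 2 h RT. Step 3: anti-H3K9me1 antibody and AlphaScreen beads, 10 min, then plate read.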
JMJD2A Tudor: qHTS Assay for Inhibitors of JMJD2A-Tudor Domain; Potency, µM (doses to about 114 µM), without a hit: at the top dose activity change, negative = inhibition, usual class: inhibitors; hit rate 4.4% among 390,000; Lysine-specific demethylase 4A (Homo sapiens), O75164; AID 504339, 2011; AlphaScreen JMJD2A-Tudor / H3K4me3 peptide binding; also: potency is read from the fitted curve at half-maximal effect; % is scaled to controls: 0 for no effect and ±100 for the full control effect; nearly all actives have a fitted effect of over 50% in size
CtBP-E1A blk: qHTS Assay for Inhibitors of the CtBP/E1A Interaction | CtBP / adenovirus E1A interaction (AlphaScreen) | hit rate 0.49% among 340,000 | activity change, % (concentration not given with the values) | AlphaScreen GST-E1A/His-CtBP binding, 1536-well; active compounds read low; in the data active = activity change below about -65%; inconclusive = mostly about -30% to -63%; also: % is scaled to controls: 0 for no effect and ±100 for the full control effect
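GST-E1A and His-tagged CtBP (125 nM each as 5X stock) were preincubated with pin-transferred compound for 2 h at 37 °C in the dark, then glutathione donor and nickel acceptor beads were added for 1 h before AlphaScreen reading.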
BAZ2B block: qHTS Assay for Inhibitors of BAZ2B; hit rate 4.4% among 360,000; AID 504333, 2011; Bromodomain adjacent to zinc finger domain protein 2B (Homo sapiens), Q9UIF8; Potency, µM (highest dose often 114 µM), for inactives: top-dose activity change, negative = inhibition, most hits filed as inhibitors; AlphaScreen BAZ2B-H3K14Ac peptide displacement; also: potency is read from the fitted curve at half-maximal effect; % is scaled to controls: 0 for no effect and ±100 for the full control effect; nearly all actives have a fitted effect of over 60% in size
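AlphaScreen displacement of biotin-H3(5-23)K14Ac peptide (50 nM final) from BAZ2B (50 nM final) in PBS pH 7.4, 0.01% Tween-20; complex preformed 30 min RT, then compounds (top 110 uM) 30 min RT, beads 20 min dark.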
The depositor's hits bear a star; ? = inconclusive; / = not tested or not shown; [ ] = remark or other dose. Unless noted, calls follow the shape of the dose curve; as a rule, active = well fitted inhibition curve with a large enough effect; inconclusive = small, poorly fitted or top-dose-only effect; inactive = no such curve, though single readings can be large or run the other way.

SMILES	HP1b chromo inh	Six1-Eya2 blk	G9a inh	JMJD2A Tudor	CtBP-E1A blk	BAZ2B block
OC(CCN1CCCCC1)(c1ccccc1)C1C[C@@H]2C=C[C@H]1C2 (some centres not stated)	51%	-3	-33%[59 µM]	-15%	2	-10%
CC(=O)C1=C(C)NC(SCC(=O)c2ccc(Cl)cc2)=C(C#N)C1CC(C)C (configuration not stated)	38%	6	0.79µM*	?	-11	?
CCc1nc2ccccc2n1CC(=O)OCC(=O)N(CC(C)C)c1c(N)n(Cc2ccccc2)c(=O)[nH]c1=O	29%	-1	56µM*	-5%	3	6%
CCCNC(=O)c1ccc(N2CCC3(CC2)CC(c2ccccc2)=NO3)c(NC(=O)c2ccco2)c1	18%	0	/	-14%	/	-3%
O=C(/C=C/c1ccc(F)cc1)c1ccc(N2CCOCC2)cc1	15%	5	3%	-8%	-4	-13%
O=C(Cc1ccc(Cl)cc1)NNC(=O)c1cnccn1	9%	-18	?	50µM*	-14	6%
O=C(NC1CC(=O)N(c2ccc(F)cc2)C1)c1ccc2c(c1)OCO2 (configuration not stated)	7%	/	5%[59 µM]	-13%	/	0%
COc1ccc(CCN2C(=O)CN(C3CCC(C)CC3)C(=O)C2c2ccc(OC(C)C)c(OC)c2)cc1OC (configuration not stated)	33%	/	-25%[59 µM]	-27%	/	-18%
COc1ccccc1/C=N/NC(=O)c1ccc(C)nc1	22%	8	12%	-17%	/	-1%
CC(C(=O)Nc1ccccc1C(=O)N1CCOCC1)N(c1ccc(Cl)cc1)S(C)(=O)=O (configuration not stated)	?	7	4%	11µM*	7	-14%
Cc1cc(N2C(=O)c3ccccc3C2=O)no1	/	/	/	-11%	/	/
C#CCOCCOCCOCCNc1nc(N2CCN(C(=O)[C@H](CCC(=O)O)n3cc(CN)nn3)CC2)nc(N2CCN(C(=O)[C@H](CCCCN)n3cc([C@@H](N)CC(N)=O)nn3)CC2)n1	46%	3	/	56µM*	-13	/
CN(C)c1ccc(/C=C(\NC(=O)c2ccccc2)C(=O)NCCN2CCOCC2)cc1	3%	-4	71µM*	-15%	2	-5%
COc1cc2c(cc1OC)C(COc1ccc3c(C)cc(=O)oc3c1)N(C(=O)Cc1ccccc1)CC2 (configuration not stated)	38%	/	22%[59 µM]	-2%	/	0%
C/C(=C(/CCOC(=O)C(C)C)SS/C(CCOC(=O)C(C)C)=C(\C)N(C=O)Cc1cnc(C)nc1N)N(C=O)Cc1cnc(C)nc1N	/	/	-1%[12.7 µM]	/	/	/
Cc1nc(Cl)cc(CS(=O)(=O)c2ccc(Cl)cc2)n1	11%	0	?	-11%	4	79µM*
Cc1ccc(C(=O)CNc2cccc([N+](=O)[O-])c2)cc1	47%	1	?	-5%	6	0%
COc1ccc(OC)c(C2C=C(C34CC5CC(CC(C5)C3)C4)NC(=S)N2)c1 (configuration not stated)	?	?	?	?	?	32µM*
COc1ccc(C(=O)NCC(=O)OCC(=O)c2cccc3ccccc23)cc1	5%[57 µM]	/	/	7%[57.1 µM]	/	/
CN1CCN(C2=Cc3cc(Cl)ccc3Sc3cc(F)ccc32)CC1	-46%	-21	13µM*	56µM*	-24	22µM*
COc1cccc(-c2nc(N3CCC(C)CC3)c3ccccc3n2)c1O	-44%	-3	35µM*	56µM*	5	?
Cc1csc(N2CCN(c3cc4c(cc3Cl)nc(-c3ccncc3)n4CCCN3CCCC3)CC2)n1	3%	-8	10µM*	56µM*	-1	?
CCCC(=O)N(c1ccc2oc3c(c2c1)CCCC3)S(=O)(=O)c1ccc(CC)cc1	5%	/	1%[59 µM]	-10%	/	-13%
COC(=O)c1cccc(NC2=NS(=O)(=O)c3ccccc32)c1	38%	/	1%[59 µM]	5%	/	7%
CCOc1ccc(CC(=O)NNC(=S)NC2CCCCC2)cc1OCC	53%	3	14%[59 µM]	1%	-5	3%
SMILES	HP1b chromo inh	Six1-Eya2 blk	G9a inh	JMJD2A Tudor	CtBP-E1A blk	BAZ2B block
O=C(NCc1cccn1Cc1ccccc1)Nc1ccc(Br)cc1F	?	/	8%[59 µM]	-18%	/	-4%
CC1=C(C(=O)O)N2C(=O)C(NC(=O)c3nn(C)c(C)c3Cl)C2SC1 (configuration not stated)	31%	-15	8.9µM*	?	5	-4%
COc1ccccc1N(CC(=O)NCc1ccco1)S(=O)(=O)c1ccc(C)cc1	45µM*	0	32µM*	35µM*	-1	45µM*
CCN1CCN(c2cc(C)c3cc(NC(=O)c4cccs4)ccc3n2)CC1	-18%	-9	13%[12.7 µM]	-34%	-19	-20%
Clc1ccc(-c2cnnc(-c3ccccn3)n2)cc1	31%	-86*	/	10µM*	-84*	/
CN1C(=O)N(CC(=O)N2CCN(S(=O)(=O)Cc3ccccc3)CC2)C(=O)C12CCCCC2	15%	1	56µM*	-15%	3	9%
CCOc1ccc(C(=O)CCNC(Cc2cnc[nH]2)C(=O)O)cc1 (configuration not stated)	19%	?	?	?	-66*	18µM*
CC(/C=C1\SC(=Nc2cccnc2)NC1=O)=C\c1ccccc1	-16%	1	/	79µM*	11	-10%
CCOC(=O)c1ccc(Nc2c(-c3ccc(N(C)C)cc3)nc3nc[nH]n23)cc1	-15%	/	16µM*	-34%	/	?
O=C(CSc1nc2ccccc2s1)NNC(=S)Nc1ccc(Cl)cc1	-5%	-18	40µM*	-22%	-9	4%
CC(=O)C1=C(O)C(=O)N(Cc2ccco2)C1c1ccc2c(c1)OCO2 (configuration not stated)	13%	1	50µM*	-29%	5	-7%
CCOC(=O)c1c(C)[nH]c(C)c1S(=O)(=O)N(C)CC(=O)Nc1ccc(C)c(F)c1	23%	/	-10%[59 µM]	-10%	/	2%
COc1cccc(CN(C)C(=O)CNC(=O)c2cccs2)c1OC	41%	0	-7%	-1%	11	5%
CC(C)c1ccccc1OCCCCN1CCCCC1	36%	1	/	-4%	/	/
COc1ccc(C(=O)N2CCN(c3ccc(F)cc3)CC2)cc1S(=O)(=O)NC1CC1	20%	-1	24%[12.7 µM]	-6%	/	1%
CC(OC(=O)c1ccc(Cl)c(S(=O)(=O)N2CCOCC2)c1)C(=O)NC1CCCCC1C (configuration not stated)	31%	13	15%[0.501 µM]	3%	-2	-19%
